# Results reported in ChEMBL document CHEMBL1157539, “Thousands of chemical starting points for antimalarial lead identification” (Nature, 2010).
# Assays:
# Format in all cases: functional
# [1] = test system: Plasmodium falciparum; test: GSK_TCMDC: Inhibition of Plasmodium falciparum 3D7 in whole red blood cells, using parasite LDH activity as an index of growth. Test compounds present at 2uM
# [2] = test system: Plasmodium falciparum; test: GSK_TCMDC: Inhibition of Plasmodium falciparum Dd2 in whole red blood cells, using parasite LDH activity as an index of growth. Test compounds present at 2uM
# [3] = test system: HepG2; test: GSK_TCMDC: Percent inhibition of human HepG2 cell line. Test compounds present at 10uM.
SMILES,Inhibition [1] [%],Inhibition [2] [%],Inhibition [3] [%]
Cc1nnsc1C(=O)Nc1cccc(-c2ccc(-c3nc4cc(F)ccc4[nH]3)cc2)c1,100,89,51
O=C(Nc1cccc(CN2CCN(Cc3cccc(O)c3)CC2)c1)c1ccc(Cl)c(Cl)c1.O=C(O)C(F)(F)F,100,35,28
CC[C@@H]([C@@H](CC(C)C)C(=O)N[C@@H](CCCCNC(=O)OCc1ccccc1)C(=O)Nc1ccccn1)N(O)C=O,98,99,0
CN1CCCN(c2ccnc3cc4c(cc23)N(C(=O)c2ccc(Cl)cc2)CC4)CC1.Cl,100,0,0
Cc1ccc2c(O)c([N+](=O)[O-])c(O)nc2c1,98,0,3
CCOc1ccc(C2CCN(CCCCNC(=O)c3ccc(NC(=O)c4ccc(Cl)cc4)cc3)CC2)c(OCC)c1.Cl,100,95,14
CCOc1ccc2[nH]c(-c3ccccc3)cc(=NN=Cc3ccncc3)c2c1,100,100,19
CCCCCCCN1CCC(NC(=O)Nc2ccnc3ccc(OC)cc23)C(CO)C1.O=C(O)C(=O)O (centres undefined),94,69,23
O=C(NCCCN(Cc1ccc(F)cc1)c1ccccn1)C(c1cc2ccccc2o1)N1CCN(C(c2ccccc2)c2ccccc2)CC1 (centres undefined),97,53,14
CCCc1cnc2nc(N)nc(N)c2c1C,93,3,68
CC(=O)Nc1cccc(C(=O)Nc2cccc(-c3ccc(-c4nc5cccc(C)c5[nH]4)s3)c2)c1,99,26,75
CC(=O)O.CCC[C@@H]([C@@H](CC1CCCCC1)C(=O)N[C@H](C(=O)Nc1nccc(N)n1)C(C)(C)C)N(O)C=O,96,82,25
Cc1cc(Oc2ccc(-n3ccnc3)cc2)nc(N2CCN(CCCN3CCCC3)CC2)n1.O=C(O)C(F)(F)F,90,7,5
CN(C)c1ccc(C=C2SC(=N)N(c3nccs3)C2=O)cc1,97,50,38
O=C(O)c1ccc(OCOCOc2ccc(C(=O)O)c(O)c2)cc1O,99,0,0
CCCCCCCc1c(C)nc2ccccc2c1O,98,96,0
Cc1c(-c2cccc(NC(=O)C(C)(C)Oc3ccc(Cl)cc3)c2)nc2ncccn12,98,95,0
CS(=O)(=O)c1ccc(CNCc2ccc(-c3cccc(-c4nc5ccccc5[nH]4)c3)cc2)cc1.O=C(O)C(F)(F)F,100,88,17
CCCCCCCN1CC[C@@H](C[C@H](N)Cc2ccnc3ccc(OC)cc23)[C@@H](CC)C1.O=C(O)C(=O)O,91,51,33
Oc1cc2c(cc1CN1CCN(Cc3ccccc3F)CC1)CCC2,98,94,2
CN(N=Cc1ccccc1)C(=N)NCCCC#Cc1cccc(CN2CCCC2)c1,89,3,16
COc1cccc(C(C)(C)NC[C@@H](O)[C@H](Cc2ccccc2)NC(=O)c2cc(C3CCCC3)cc(N3CCCCS3(=O)=O)c2F)c1.O=CO,99,99,16
C[C@H](N[C@H]1CCCc2c1[nH]c1ccc(Br)cc21)c1ccccc1.Cl,96,95,58
CC(=O)OCCN1C(=O)c2ccc3c4c(ccc(c24)C1=O)C(=O)N(CCOC(C)=O)C3=O,94,1,2
CCn1c(-c2nonc2N)nc2c(-c3cccc(Cl)c3)ncc(OCCCNCCc3c[nH]cn3)c21.O=C(O)C(F)(F)F,100,98,16
c1ccc(-c2cccc(-c3ccccn3)n2)nc1 [TERPYRIDINE],98,99,45
CC(C)N(Cc1ccc(-c2ccc(C(F)(F)F)cc2)cc1)C(=O)Cn1c(SCc2cccc(F)c2F)cc(=O)c2cc(CN3CCCCC3)ccc21.Cl,100,59,97
CN1CCN(CCCN(Cc2csc(-c3ccc(CNCc4ccccc4)cc3)n2)C(=O)Nc2cc(Cl)cc(Cl)c2)CC1.O=C(O)C(F)(F)F,100,45,34
